Here are results for 23 targets from the supplement of paper PMC10849652.

The full data set covers some 8,800 targets. This sample favours those with a hit. About 0.5% of all pairs of compound and target were hits.

Sequence of UniProt P0C869 (P0C869 whole entry, looked up): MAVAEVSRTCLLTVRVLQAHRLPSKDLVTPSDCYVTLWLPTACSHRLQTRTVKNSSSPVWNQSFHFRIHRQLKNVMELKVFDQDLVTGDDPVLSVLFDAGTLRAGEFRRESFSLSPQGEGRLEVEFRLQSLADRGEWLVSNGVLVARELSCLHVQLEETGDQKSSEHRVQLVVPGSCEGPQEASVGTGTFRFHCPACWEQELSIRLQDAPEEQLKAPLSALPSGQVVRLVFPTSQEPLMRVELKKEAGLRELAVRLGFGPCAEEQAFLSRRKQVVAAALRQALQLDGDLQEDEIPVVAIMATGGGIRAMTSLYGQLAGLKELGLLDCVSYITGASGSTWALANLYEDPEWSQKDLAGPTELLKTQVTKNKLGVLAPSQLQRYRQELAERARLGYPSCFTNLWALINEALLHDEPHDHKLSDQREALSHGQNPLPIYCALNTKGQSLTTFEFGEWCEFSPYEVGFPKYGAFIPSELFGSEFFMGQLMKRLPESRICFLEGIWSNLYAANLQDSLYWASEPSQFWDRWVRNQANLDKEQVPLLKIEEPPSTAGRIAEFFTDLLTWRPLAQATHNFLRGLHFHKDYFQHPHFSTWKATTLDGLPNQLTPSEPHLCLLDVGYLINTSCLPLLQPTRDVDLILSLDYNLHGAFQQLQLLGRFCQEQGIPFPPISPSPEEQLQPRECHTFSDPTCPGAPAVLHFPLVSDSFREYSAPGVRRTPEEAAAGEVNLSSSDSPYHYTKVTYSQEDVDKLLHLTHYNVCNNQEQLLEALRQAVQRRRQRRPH
Sequence of UniProt Q15269 (Q15269 whole entry, looked up): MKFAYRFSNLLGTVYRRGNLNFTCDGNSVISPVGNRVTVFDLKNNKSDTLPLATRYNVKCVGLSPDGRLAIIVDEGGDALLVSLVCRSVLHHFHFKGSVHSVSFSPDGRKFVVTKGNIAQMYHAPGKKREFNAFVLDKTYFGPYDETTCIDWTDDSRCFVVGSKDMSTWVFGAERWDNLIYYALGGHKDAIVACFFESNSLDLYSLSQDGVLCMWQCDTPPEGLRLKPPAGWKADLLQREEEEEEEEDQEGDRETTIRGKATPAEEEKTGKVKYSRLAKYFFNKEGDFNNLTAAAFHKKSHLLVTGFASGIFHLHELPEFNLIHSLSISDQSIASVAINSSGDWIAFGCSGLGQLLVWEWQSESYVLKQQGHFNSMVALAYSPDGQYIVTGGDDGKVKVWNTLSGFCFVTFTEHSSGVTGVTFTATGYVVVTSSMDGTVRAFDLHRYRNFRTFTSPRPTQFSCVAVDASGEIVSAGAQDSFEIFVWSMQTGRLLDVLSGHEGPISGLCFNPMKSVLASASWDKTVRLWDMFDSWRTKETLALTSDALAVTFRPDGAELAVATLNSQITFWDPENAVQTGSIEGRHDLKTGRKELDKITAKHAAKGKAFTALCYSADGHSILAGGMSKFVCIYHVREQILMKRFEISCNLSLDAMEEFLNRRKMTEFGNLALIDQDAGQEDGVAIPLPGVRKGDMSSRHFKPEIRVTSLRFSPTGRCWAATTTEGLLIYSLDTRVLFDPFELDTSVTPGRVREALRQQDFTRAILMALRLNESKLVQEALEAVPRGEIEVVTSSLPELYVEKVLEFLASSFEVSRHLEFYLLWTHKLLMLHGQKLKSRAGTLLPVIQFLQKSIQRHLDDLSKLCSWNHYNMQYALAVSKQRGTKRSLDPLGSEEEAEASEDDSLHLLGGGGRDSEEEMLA
Sequence of UniProt P78395 (P78395 whole entry, looked up): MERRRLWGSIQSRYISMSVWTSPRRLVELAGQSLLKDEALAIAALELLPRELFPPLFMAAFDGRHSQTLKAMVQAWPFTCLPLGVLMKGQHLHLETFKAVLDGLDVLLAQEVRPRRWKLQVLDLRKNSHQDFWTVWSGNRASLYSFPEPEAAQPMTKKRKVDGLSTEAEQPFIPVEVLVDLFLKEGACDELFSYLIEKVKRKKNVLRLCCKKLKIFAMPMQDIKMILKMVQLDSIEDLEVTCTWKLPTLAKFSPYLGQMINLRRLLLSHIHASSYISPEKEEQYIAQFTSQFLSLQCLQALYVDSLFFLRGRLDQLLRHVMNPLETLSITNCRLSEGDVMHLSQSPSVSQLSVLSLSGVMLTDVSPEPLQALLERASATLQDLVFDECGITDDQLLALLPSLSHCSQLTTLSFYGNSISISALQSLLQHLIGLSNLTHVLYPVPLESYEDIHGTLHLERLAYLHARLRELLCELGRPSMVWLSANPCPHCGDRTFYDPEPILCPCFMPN
Sequence of UniProt Q16512 (Q16512 whole entry, looked up): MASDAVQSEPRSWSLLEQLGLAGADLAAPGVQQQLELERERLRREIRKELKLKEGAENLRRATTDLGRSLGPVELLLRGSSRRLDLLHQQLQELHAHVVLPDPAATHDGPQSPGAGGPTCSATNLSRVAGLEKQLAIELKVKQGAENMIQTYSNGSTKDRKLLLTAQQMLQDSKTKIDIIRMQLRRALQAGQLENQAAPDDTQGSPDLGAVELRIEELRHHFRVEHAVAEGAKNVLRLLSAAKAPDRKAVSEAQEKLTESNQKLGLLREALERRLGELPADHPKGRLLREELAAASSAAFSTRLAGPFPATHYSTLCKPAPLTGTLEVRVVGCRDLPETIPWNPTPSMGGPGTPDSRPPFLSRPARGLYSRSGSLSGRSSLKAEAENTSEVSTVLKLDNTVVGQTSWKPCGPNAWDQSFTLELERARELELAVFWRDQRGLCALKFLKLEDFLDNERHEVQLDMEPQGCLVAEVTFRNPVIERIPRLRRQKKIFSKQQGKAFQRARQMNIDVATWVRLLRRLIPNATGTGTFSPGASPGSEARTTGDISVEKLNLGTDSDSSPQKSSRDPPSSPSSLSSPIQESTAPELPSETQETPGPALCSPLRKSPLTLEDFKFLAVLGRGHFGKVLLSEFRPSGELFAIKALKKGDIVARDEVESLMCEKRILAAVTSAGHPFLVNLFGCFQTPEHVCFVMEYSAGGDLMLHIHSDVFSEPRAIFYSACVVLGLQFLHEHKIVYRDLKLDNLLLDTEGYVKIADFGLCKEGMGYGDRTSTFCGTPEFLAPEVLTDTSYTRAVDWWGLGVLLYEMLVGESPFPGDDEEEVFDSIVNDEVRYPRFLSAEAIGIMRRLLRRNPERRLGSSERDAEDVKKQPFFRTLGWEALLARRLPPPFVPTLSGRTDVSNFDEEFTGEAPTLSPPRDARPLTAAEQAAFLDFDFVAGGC
Sequence of UniProt O00459 (O00459 whole entry, looked up): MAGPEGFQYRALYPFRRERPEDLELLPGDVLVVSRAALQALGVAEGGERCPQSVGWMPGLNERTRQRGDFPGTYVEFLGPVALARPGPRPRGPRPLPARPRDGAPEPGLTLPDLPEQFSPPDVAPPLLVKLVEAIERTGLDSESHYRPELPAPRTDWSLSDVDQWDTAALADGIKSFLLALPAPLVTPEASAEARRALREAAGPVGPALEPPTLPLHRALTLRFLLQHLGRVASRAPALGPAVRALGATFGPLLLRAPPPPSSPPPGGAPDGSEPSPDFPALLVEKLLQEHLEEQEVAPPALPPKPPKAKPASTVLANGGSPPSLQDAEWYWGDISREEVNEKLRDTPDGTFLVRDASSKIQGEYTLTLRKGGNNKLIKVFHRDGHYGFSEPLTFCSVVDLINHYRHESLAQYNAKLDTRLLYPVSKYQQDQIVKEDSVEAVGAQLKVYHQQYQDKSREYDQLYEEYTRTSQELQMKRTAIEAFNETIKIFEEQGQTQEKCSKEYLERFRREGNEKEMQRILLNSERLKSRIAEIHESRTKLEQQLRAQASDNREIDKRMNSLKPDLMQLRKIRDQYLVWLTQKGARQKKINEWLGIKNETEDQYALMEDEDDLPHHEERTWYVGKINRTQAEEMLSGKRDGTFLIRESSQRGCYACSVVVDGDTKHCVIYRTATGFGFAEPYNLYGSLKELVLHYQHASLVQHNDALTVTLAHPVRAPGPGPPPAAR
Sequence of UniProt O95336 (O95336 whole entry, looked up): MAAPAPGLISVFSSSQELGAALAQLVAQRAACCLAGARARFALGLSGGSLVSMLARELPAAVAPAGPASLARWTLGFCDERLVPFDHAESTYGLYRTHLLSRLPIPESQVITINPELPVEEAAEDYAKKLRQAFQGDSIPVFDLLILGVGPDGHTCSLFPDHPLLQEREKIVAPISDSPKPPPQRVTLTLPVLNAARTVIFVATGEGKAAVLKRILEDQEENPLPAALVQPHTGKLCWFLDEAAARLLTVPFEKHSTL
Sequence of UniProt Q9H4Z3 (Q9H4Z3 whole entry, looked up): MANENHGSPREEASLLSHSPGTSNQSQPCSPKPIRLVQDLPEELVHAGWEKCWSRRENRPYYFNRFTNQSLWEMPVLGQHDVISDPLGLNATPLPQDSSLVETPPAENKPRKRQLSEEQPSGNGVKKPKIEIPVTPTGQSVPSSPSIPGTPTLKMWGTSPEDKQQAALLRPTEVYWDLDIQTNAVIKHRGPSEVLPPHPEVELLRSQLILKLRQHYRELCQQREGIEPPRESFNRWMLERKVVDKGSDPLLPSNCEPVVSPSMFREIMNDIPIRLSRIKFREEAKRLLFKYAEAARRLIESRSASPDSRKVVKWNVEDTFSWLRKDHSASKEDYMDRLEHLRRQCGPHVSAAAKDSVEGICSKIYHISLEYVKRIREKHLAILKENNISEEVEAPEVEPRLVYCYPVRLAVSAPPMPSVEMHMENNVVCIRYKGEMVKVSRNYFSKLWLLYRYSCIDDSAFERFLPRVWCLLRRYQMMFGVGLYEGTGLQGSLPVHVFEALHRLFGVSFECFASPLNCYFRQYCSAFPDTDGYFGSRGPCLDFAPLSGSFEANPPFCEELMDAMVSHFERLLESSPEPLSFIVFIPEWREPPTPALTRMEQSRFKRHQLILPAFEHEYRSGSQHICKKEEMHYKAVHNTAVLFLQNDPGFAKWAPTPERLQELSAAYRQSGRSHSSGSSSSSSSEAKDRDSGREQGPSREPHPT

Compound in the assay: NC(=O)Nc1cc(-c2cccc(F)c2)sc1C(=O)N[C@H]1CCCNC1
Briefly: log2 fold change, soluble protein after heating vs DMSO (PISA); higher = thermal stabilisation; K562 lysate, 10 uM; active = over 0.2 and 3.5 SD of the protein, either way, in both replicates (recomputed). The gist of the method: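 Pellets of K562 cells were dounce-homogenised in PBS pH 7.4 with 1 mM MgCl2, and the crude extract was held at 1 mg/mL protein for a 30 min treatment with 10 μM compound. Aliquots were heated for 3 min over 48°C-58°C and pooled before NP-40 was added to 0.5% at 4°C. The supernatant from 21,000xg for 90 min was quantified by TMTpro 16plex LC-MS/MS with channel sums equalised. Values are reported from duplicates as log-two fold change in thermal stability relative to solvent controls.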
For the target PRAME (UniProt P78395), the log2 fold change was 0.053 (inactive). In the case of PWP2 (UniProt Q15269) it was 0.036 (inactive). In the case of POLA1 (UniProt P09884) it was 0.029 (inactive); in that of PCIF1 (UniProt Q9H4Z3), -0.016 (inactive).

With PGLS (UniProt O95336), the log2 fold change was -0.017 (inactive). As for PRKCSH isoform 2 (UniProt P14314), the log2 fold change was -0.079 (inactive). Next, PIP4K2B (UniProt P78356): 0 (inactive); PPP1R8 (UniProt Q12972): -0.007 (inactive); POLD1 (UniProt P28340): 0.015 (inactive). Next, PIKFYVE (UniProt Q9Y2I7): 0.007 (inactive). Next, PPP2CA (UniProt P67775): -0.093 (inactive); PLA2G4B isoform 6 (UniProt P0C869): 0.158 (inactive).

With PCBP2 isoform 3 (UniProt Q15366), the log2 fold change was 0 (inactive). In the case of PWP1 (UniProt Q13610) it was -0.005 (inactive); in that of PPP3CA isoform 2 (UniProt Q08209), 0.048 (inactive). In the case of PMS1 (UniProt P54277) it was 0.041 (inactive); in that of PIK3R1 (UniProt P27986), 0.042 (inactive); in that of PKN1 isoform 2 (UniProt Q16512), -0.128 (inactive). For PTPN2 (UniProt P17706), the log2 fold change is 0.025 (inactive). Next, PIK3R2 (UniProt O00459): 0.031 (inactive). In the case of PIK3CB (UniProt P42338) it was 0.053 (inactive); in that of PRMT7 (UniProt Q9NVM4), 0.023 (inactive). In the case of PRKCSH (UniProt K7ELL7) it was 0.024 (inactive).
